Reference: PubChem BioAssay (NCI)
The panel holds about 83,000 compounds, 20% with a hit somewhere; the sample as a whole holds those more often.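 Plates (96-well) were seeded with cells, treated with compound at one concentration, and incubated for 48 hours before percent growth was determined.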 Activity calls are given as the source filed them. Rule for the calls: active = growth percent below 10; inactive = the rest.

Assays:
Assay in all cases: NCI-60 one-dose screen, 48 h (100 = growth as untreated, 0 = no growth, -100 = all killed)
Conditions in all cases: 10 µM unless noted
[1] = tested on: NCI-H23 lung
[2] = tested on: NCI-H226 lung
[3] = tested on: NCI-H322M lung
[4] = tested on: HOP-62 NSCLC
[5] = tested on: NCI-H460 lung
[6] = tested on: HOP-92 NSCLC
[7] = tested on: NCI-H522 lung
[8] = tested on: A549/ATCC NSCLC
[9] = tested on: 786-0 renal
[10] = tested on: COLO 205 colon
[11] = tested on: DU-145 prostate
[12] = tested on: K-562 leukemia
[13] = tested on: MALME-3M melanoma
[14] = tested on: MDA-MB-231 breast
[15] = tested on: RXF 393 renal
[16] = tested on: SF-268 CNS
[17] = tested on: SF-295 CNS
[18] = tested on: SF-539 CNS
[19] = tested on: M14 melanoma
[20] = tested on: UACC-257 melanoma

Measured: growth

Cc1cc(N(CCNc2ccnc3cc(Cl)ccc23)Cc2ccc3c(c2)OCO3)nc(N2CCN(C)CC2)n1
active: [4] 0.334% | [6] -10.2% | [7] 7.7% | [9] -6.41% | [10] -67.1% | [12] -59.1% | [13] -71.6% | [14] 4.9% | [15] -45.7% | [17] -66.4% | [18] -80.9% | [19] -79.6%
inactive: [1] 56.6% | [2] 75.7% | [3] 41.5% | [5] 18.2% | [8] 26% | [11] 38.2% | [16] 29.3%

C=CC(=O)N(C)[C@H]1C[C@H]2OC(C)(C1OC)n1c3ccccc3c3c4c(c5c6ccccc6n2c5c31)C(=O)NC4 (stereo partly drawn)
inactive: [11] 28.7%
active: [1] 4.64% | [2] -60.7% | [3] 6.29% | [4] -15.4% | [5] 1.35% | [6] -21.8% | [7] -54.5% | [8] 9.49% | [9] -74.2% | [10] -75.3% | [12] 4.26% | [13] -46.7% | [14] 7.42% | [15] -90.1% | [16] 6.45% | [17] -27% | [18] -49.1% | [19] -1.74%

CN1CCN(CCCOc2cccc3nc(Nc4ccc(Cl)c(C(F)(F)F)c4)ccc23)CC1
inactive: [1] 18.8% | [2] 77.1% | [3] 15.9% | [4] 15.5% | [6] 10.2% | [13] 34.1% | [15] 14.7% | [16] 28.3% | [20] 59.3%
active: [5] -19.3% | [7] -40.6% | [8] 6.87% | [9] -42.9% | [10] -61.6% | [11] 4.82% | [12] -41.3% | [14] -44.5% | [17] -11% | [18] 7.03% | [19] -54.6%

[2H]C1([2H])[C@H](C)O[C@H](C)C([2H])([2H])N1c1ccc(NC(=O)c2cccc(-c3ccc(OC(F)(F)F)cc3)c2C)cn1
inactive: [1] 58.5% | [2] 58.7% | [3] 83.4% | [4] 77.7% | [5] 85.1% | [7] 44.7% | [8] 68.9% | [9] 74.1% | [10] 81.6% | [11] 80.1% | [12] 38.2% | [13] 68.2% | [14] 74.9% | [15] 90% | [16] 71.6% | [17] 73.3% | [18] 81.6% | [19] 77%
active: [6] 8.86%

Nc1ncnc2c1ccn2-c1cccc(NC(=O)c2ccc(N3CCOCC3)c(C(F)(F)F)c2)c1
inactive: [1] 49.8% | [2] 60% | [3] 80.6% | [4] 71.3% | [5] 28.8% | [6] 20.5% | [7] 18.7% | [8] 28.1% | [9] 86.4% | [10] 49% | [11] 57.8% | [12] 21% | [13] 65.3% | [14] 46.6% | [15] 19.4% | [16] 55% | [17] 28.6% | [18] 46.9% | [19] 44.5%

CN(C)CCOC(=O)Nc1nc2ccc(Sc3ccccc3)cc2[nH]1
active: [7] -24% | [10] 8.53% | [18] -0.508% | [19] 0.259%
inactive: [1] 44% | [2] 61.8% | [3] 36.9% | [4] 29.1% | [5] 13% | [6] 41.8% | [8] 38.7% | [9] 42.2% | [11] 27.2% | [12] 15.7% | [13] 49.2% | [14] 47.8% | [15] 14.1% | [16] 51% | [17] 24.9% | [20] 49.1%

Clc1ccc2c(NCCCNCc3ccc4c(c3)OCO4)ccnc2c1
inactive: [1] 72.7% | [2] 80.1% | [3] 71.8% | [4] 42.7% | [5] 60.5% | [6] 47.4% | [7] 20.1% | [8] 51.2% | [9] 66.8% | [11] 58.1% | [14] 12.9% | [15] 19% | [16] 62% | [17] 59.8%
active: [10] -56.6% | [12] -10.9% | [13] -69.6% | [18] -86.7% | [19] -72.5%

Cc1cc(Nc2nc(N[C@@H](C)c3ncc(F)cn3)ncc2Cl)n[nH]1
inactive: [1] 69.9% | [2] 46.8% | [3] 52.8% | [4] 60.3% | [5] 81.6% | [6] 108% | [7] 68.3% | [8] 66.2% | [9] 73.8% | [10] 44.1% | [11] 99.5% | [12] 77.6% | [13] 56.4% | [14] 83.8% | [15] 24.4% | [16] 72% | [17] 94.4% | [18] 80.8% | [20] 71.1% | [19] 58.7%

Cc1cc(N2CCOCC2)nc(N(CCNc2ccnc3cc(Cl)ccc23)Cc2cccs2)n1
inactive: [1] 35.4% | [2] 54.6% | [3] 26.9% | [4] 19.8% | [6] 15.6% | [8] 28.7% | [11] 42% | [16] 43.8%
active: [5] 7.16% | [7] -21.5% | [9] -35.2% | [10] -69.2% | [12] 2.63% | [13] -18.4% | [14] -0.994% | [15] -46.5% | [17] -54% | [18] -65.7% | [19] 3%

CN1CCN(c2nc(NCCNc3ccnc4cc(Cl)ccc34)c3ccccc3n2)CC1
active: [7] -20.2% | [8] 1.62% | [9] -33.3% | [10] -62.6% | [12] -14.1% | [13] -57.4% | [14] -10.8% | [15] -35.8% | [17] -38.7% | [18] -78.4% | [19] -63.3%
inactive: [1] 44.9% | [2] 62% | [3] 21.3% | [4] 13.7% | [5] 11.6% | [6] 53% | [11] 34.6% | [16] 32.6%

Cc1cc2c(-c3nc4ccccn4c3Nc3cccc4ccccc34)c(O)c(O)cc2c(O)c1-c1c(C)cc2c(-c3nc4ccccn4c3Nc3cccc4ccccc34)c(O)c(O)cc2c1O
active: [5] 3.9% | [6] 9.86%
inactive: [1] 12.4% | [2] 46.6% | [3] 59.4% | [4] 37.9% | [7] 32% | [8] 16.1% | [9] 68% | [10] 28% | [11] 31.4% | [12] 15.2% | [13] 10.8% | [14] 23.3% | [15] 39.6% | [16] 30.9% | [17] 13.1% | [18] 20.4% | [19] 27.2%

CS(=O)(=O)N1CCN(Cc2cc3nc(-c4cccc5[nH]ncc45)nc(N4CCOCC4)c3s2)CC1
active: [3] -6.73% | [6] -17.1% | [8] 8.23% | [9] -7.35% | [10] 1.08% | [13] 1.98% | [15] -23.3% | [17] 3.4% | [18] -2.44%
inactive: [1] 37.7% | [2] 39.3% | [4] 30.9% | [5] 23.2% | [7] 20.8% | [11] 18.8% | [12] 64% | [14] 51.5% | [16] 30.3% | [20] 14.7% | [19] 40%

COC(=O)C1CCc2sc3ncnc(Nc4cn[nH]c4C(=O)Nc4ccc(CN5CCN(C)CC5)cc4)c3c21 (stereo not drawn)
inactive: [2] 14.9% | [17] 26.4%
active: [1] -9.63% | [3] 8.74% | [4] 0.169% | [5] -59% | [6] -29.2% | [7] -1.37% | [8] 4.85% | [9] -4.45% | [10] -70.8% | [11] -44.6% | [12] -24% | [13] -72.3% | [14] -0.275% | [15] -78.9% | [16] -1.56% | [18] -77.3% | [19] -0.905%

CCN1CCN(c2nc(C)cc(N(CCCNc3ccnc4cc(Cl)ccc34)Cc3ccc4c(c3)OCO4)n2)CC1
active: [3] -11.1% | [4] -42.1% | [5] -6.13% | [6] -33.9% | [7] -43.1% | [8] 5.33% | [9] -85.8% | [10] -78.6% | [12] -10.5% | [13] -81.9% | [14] -32.8% | [15] -73.4% | [16] -6.06% | [17] -76.1% | [18] -86.1% | [19] -87.9%
inactive: [1] 46% | [2] 61% | [11] 25%

COC(=O)C1=C(C(=O)OC)C23C=C(C)C1C2=C(C)C1(CC1)[C@@](C)(O)C3=O (stereo partly drawn)
active: [1] -20.9% | [2] -34.8% | [3] -9.66% | [4] -21.7% | [5] 0.847% | [6] -19.3% | [7] -11% | [8] 1.39% | [9] -20.6% | [10] -51.9% | [11] 2.57% | [13] -44.4% | [14] 9.08% | [15] -64.4% | [16] 7.19% | [17] -4% | [18] -39.6% | [19] -43.1%
inactive: [12] 81%

COc1cc(C2CC(c3ccc(Cl)cc3)=NN2c2ccc(Cl)cc2)cc(OC)c1OC (stereo not drawn)
inactive: [1] 97.4% | [2] 88.4% | [3] 91.1% | [4] 100% | [5] 97.1% | [6] 57.7% | [7] 88.9% | [8] 93.9% | [9] 98.8% | [10] 91.4% | [11] 106% | [12] 93.8% | [13] 92% | [14] 79.8% | [15] 89.6% | [16] 90.6% | [17] 95.3% | [18] 93.9% | [19] 90.3%
